Laboratory results from PubChem BioAssay (EPA / NIEHS).
The source made the active and inactive calls. Rule for the calls: active = hit-call score of the fitted dose curve at least 0.9, where 1 is the maximum; inactive = score below 0.9.

What was measured:
[1] = ATG_GLI_CIS: Attagene CIS-FACTORIAL HepG2 Assay for human Zinc Finger Protein GLI1 (AID 2282945); details: HepG2, Attagene cis-factorial reporter mRNA, GLI element; actives raise or lower the signal
How it was run: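 HepG2 cells transiently transfected with cis-promoter multiplexed reporter units report endogenous transcription factor activity. After 24 h chemical exposure, reporter mRNA was quantified by RT-PCR, 6-FAM labelling, HpaI digestion and capillary electrophoresis, with bidirectional fitting against DMSO.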

[2] = molecular target: Bile acid receptor (Homo sapiens) (UniProt Q96RI1); experiment: ATG_IR1_CIS: Attagene CIS-FACTORIAL HepG2 Assay for human Nuclear Receptor Subfamily 1 Group H Member 4 (NR1H4), IR1 submotif (AID 2282946); details: IR1 reporter transcription, actives raise or lower the signal
Sequence of Bile acid receptor (Homo sapiens) (Q96RI1 whole entry, looked up): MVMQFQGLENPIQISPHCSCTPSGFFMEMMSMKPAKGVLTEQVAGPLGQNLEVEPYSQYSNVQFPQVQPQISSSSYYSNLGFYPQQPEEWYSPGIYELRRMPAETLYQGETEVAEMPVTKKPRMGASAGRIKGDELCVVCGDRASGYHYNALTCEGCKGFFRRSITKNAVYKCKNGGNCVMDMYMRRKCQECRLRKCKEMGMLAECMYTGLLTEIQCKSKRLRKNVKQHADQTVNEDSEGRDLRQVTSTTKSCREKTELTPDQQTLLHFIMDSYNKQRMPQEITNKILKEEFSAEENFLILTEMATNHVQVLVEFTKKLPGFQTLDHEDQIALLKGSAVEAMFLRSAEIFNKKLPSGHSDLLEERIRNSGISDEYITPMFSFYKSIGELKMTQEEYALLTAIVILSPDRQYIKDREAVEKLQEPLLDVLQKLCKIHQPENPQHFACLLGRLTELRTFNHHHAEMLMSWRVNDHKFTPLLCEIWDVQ
How it was run: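 Transient MRTU transfection, HepG2; 24 h dosing; RNA → RT-PCR → 6-FAM primer extension → HpaI digest → capillary electrophoresis fluorescence. Gain/loss of signal fitted relative to DMSO.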

[3] = ATG_ISRE_CIS: Attagene CIS-FACTORIAL HepG2 Assay for human Interferon Regulatory Factor 1 (IRF1) binding to an Interferon-Stimulated Response Element (ISRE) (AID 2282948); details: HepG2 ISRE cis-reporter (Attagene), mRNA transcription readout; actives raise or lower the signal
How it was run: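 Transfected HepG2 (multiple reporter transcription units, cis elements) dosed 24 h. RNA → oligo(dT) RT → PCR → 6-FAM primer extension → HpaI → CE. DMSO = negative control/baseline.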

[4] = ATG_M_32_CIS: Attagene CIS-FACTORIAL HepG2 Assay for M32 Transcription Factor (Internal Marker) (AID 2282949); details: HepG2 Attagene cis-factorial M32 reporter, mRNA; actives raise or lower the signal;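 note: background control marker of the multiplexed CIS panel rather than a real target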
How it was run: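 Fluorescent capillary electrophoresis peaks of HpaI-digested, FAM-labelled RT-PCR reporter products give the signal. Source: transiently transfected human liver HepG2 cells, 24 h after chemical dosing; bidirectional fitting against DMSO.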

[5] = ATG_M_06_CIS: Attagene CIS-FACTORIAL HepG2 Assay for M06 Transcription Factor (Internal Marker) (AID 2282950); details: HepG2 Attagene CIS-FACTORIAL M06 internal marker reporter; actives raise or lower the signal
How it was run: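 Read-out is fluorescence of labelled reporter cDNA fragments resolved by capillary electrophoresis after RT-PCR. Cells: HepG2 carrying transfected cis-promoter reporter units, treated 24 h. Gain or loss of signal fitted relative to DMSO.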

[6] = molecular target: Hypoxia-inducible factor 1-alpha (Homo sapiens) (UniProt Q16665); experiment: ATG_HIF1a_CIS: Attagene CIS-FACTORIAL HepG2 Assay for human Hypoxia Inducible Factor 1 (HIF1A) (AID 2282951); details: HepG2 Attagene cis-factorial HIF1a reporter transcription; actives raise or lower the signal
Sequence of Hypoxia-inducible factor 1-alpha (Homo sapiens) (Q16665 whole entry, looked up): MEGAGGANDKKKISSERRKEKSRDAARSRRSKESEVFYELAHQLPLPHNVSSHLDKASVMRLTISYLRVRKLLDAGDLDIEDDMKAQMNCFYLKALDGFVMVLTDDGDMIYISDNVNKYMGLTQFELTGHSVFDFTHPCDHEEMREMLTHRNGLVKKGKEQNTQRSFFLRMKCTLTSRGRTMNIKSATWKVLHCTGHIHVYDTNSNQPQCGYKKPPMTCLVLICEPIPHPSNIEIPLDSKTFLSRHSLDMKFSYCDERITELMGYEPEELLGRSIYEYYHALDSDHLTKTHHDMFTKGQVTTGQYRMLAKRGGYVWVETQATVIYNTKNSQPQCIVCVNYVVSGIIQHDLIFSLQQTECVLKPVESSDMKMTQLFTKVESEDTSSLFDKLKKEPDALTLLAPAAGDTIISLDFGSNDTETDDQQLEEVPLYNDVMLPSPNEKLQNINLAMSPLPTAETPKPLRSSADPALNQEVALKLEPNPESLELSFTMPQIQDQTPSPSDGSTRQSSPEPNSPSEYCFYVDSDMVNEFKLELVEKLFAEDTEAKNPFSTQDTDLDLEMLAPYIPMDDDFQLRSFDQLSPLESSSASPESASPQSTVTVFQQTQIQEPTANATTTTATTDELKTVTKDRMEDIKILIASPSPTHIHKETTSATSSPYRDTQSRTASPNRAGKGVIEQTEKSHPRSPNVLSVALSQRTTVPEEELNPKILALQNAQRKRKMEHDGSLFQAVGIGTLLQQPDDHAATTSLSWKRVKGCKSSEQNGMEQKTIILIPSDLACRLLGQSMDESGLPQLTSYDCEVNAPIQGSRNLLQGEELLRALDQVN
How it was run: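 Dosed 24 h, transfected HepG2 cells yielded total RNA whose reporter transcripts were RT-PCR-amplified and sized by capillary electrophoresis using fluorescent labelling; DMSO defined baseline, with gain and loss of signal both fitted.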

[7] = molecular target: Hepatocyte nuclear factor 6 (Homo sapiens) (UniProt Q9UBC0); experiment: ATG_HNF6_CIS: Attagene CIS-FACTORIAL HepG2 Assay for human Hepatocyte Nuclear Factor 6 (HNF6) (AID 2282952); details: HepG2 Attagene cis-factorial HNF6 reporter transcription; actives raise or lower the signal
Sequence of Hepatocyte nuclear factor 6 (Homo sapiens) (Q9UBC0 whole entry, looked up, the tested form may be a part): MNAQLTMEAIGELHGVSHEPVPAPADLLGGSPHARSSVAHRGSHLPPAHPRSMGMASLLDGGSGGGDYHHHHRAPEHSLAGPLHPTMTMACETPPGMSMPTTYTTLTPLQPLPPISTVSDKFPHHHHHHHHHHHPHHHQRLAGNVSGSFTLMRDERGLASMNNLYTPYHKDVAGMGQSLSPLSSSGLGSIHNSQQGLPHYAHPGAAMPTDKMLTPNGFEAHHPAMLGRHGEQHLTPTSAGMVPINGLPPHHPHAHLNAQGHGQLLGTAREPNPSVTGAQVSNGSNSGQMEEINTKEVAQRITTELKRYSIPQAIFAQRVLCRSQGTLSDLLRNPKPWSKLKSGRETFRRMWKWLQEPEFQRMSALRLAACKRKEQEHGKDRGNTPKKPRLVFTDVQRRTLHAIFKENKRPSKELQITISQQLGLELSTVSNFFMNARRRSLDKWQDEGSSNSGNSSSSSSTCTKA
How it was run: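 HepG2 cells transiently transfected with cis-element-driven multiplexed reporter units measuring endogenous transcription factor activity. After 24 h exposure, reporter mRNA quantified by RT-PCR, FAM-labelled fragments and capillary electrophoresis; bidirectional fitting versus DMSO.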

[8] = molecular target: Heat shock factor protein 1 (Homo sapiens) (UniProt Q00613); experiment: ATG_HSE_CIS: Attagene CIS-FACTORIAL HepG2 Assay for human Heat Shock Transcription Factor 1 (HSE) (AID 2282953); details: HepG2 HSE cis-reporter, Attagene RNA transcription; actives raise or lower the signal
Sequence of Heat shock factor protein 1 (Homo sapiens) (Q00613 whole entry, looked up): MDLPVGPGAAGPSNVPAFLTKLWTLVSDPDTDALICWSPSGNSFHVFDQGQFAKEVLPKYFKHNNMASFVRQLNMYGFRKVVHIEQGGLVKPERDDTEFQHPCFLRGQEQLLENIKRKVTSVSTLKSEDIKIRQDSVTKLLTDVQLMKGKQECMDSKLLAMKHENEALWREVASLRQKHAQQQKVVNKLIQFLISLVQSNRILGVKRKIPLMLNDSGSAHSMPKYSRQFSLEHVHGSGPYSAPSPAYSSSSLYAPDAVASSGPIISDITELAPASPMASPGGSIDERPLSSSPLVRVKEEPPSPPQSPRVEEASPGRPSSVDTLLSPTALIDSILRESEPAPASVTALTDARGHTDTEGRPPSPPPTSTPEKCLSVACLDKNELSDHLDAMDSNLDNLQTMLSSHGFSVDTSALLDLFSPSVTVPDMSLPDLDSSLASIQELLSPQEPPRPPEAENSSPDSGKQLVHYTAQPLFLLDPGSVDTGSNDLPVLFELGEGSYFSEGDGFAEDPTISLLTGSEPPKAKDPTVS
How it was run: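 HepG2, transient MRTU transfection, cis-promoter reporters (endogenous TF activity). 24 h compound. RNA → oligo(dT) RT → PCR → 6-FAM primer extension → HpaI cut → CE. Bidirectional fit vs DMSO.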

[9] = ATG_MRE_CIS: Attagene CIS-FACTORIAL HepG2 Assay for human Metal Responsive Element (MRE) (AID 2282954); details: HepG2 MRE cis-reporter transcription, Attagene multiplex; actives raise or lower the signal
How it was run: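 Step one: transfect HepG2 with cis-regulated reporter units. Step two: dose 24 h. Step three: isolate RNA, RT-PCR, 6-FAM label, HpaI digest, capillary electrophoresis. Fit bidirectionally to DMSO.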

[10] = molecular target: Paired box protein Pax-6 (Homo sapiens) (UniProt P26367); experiment: ATG_Pax6_CIS: Attagene CIS-FACTORIAL HepG2 Assay for human Paired Box 6 (PAX6) (AID 2282956); details: HepG2 CIS-FACTORIAL PAX6 reporter transcription, RNA readout; actives raise or lower the signal
Sequence of Paired box protein Pax-6 (Homo sapiens) (P26367 whole entry, looked up): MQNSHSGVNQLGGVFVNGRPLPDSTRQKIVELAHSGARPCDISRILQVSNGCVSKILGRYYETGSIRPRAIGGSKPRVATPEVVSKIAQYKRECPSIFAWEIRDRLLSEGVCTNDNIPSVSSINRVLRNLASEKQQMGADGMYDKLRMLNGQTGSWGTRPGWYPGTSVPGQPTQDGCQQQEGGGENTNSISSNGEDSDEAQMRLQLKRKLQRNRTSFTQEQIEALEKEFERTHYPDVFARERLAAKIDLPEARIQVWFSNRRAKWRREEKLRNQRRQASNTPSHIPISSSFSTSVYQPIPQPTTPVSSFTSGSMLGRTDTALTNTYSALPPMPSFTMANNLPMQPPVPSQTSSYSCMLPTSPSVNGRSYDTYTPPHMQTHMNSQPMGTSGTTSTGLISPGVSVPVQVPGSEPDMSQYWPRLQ
How it was run: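 Transient MRTU transfection of HepG2 → compound exposure 24 h → TriZol RNA, oligo(dT) RT → PCR, 6-FAM primer extension, HpaI cut → capillary electrophoresis; activity fitted both directions against DMSO.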

[11] = ATG_PXRE_CIS: Attagene CIS-FACTORIAL HepG2 Assay for human Pregnane X Receptor Element (PXRE) (AID 2282957); details: HepG2 Attagene CIS-FACTORIAL PXRE reporter, mRNA; actives raise or lower the signal
How it was run: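 HepG2 cells transiently transfected with cis-element-driven multiplexed reporter units; after 24 h chemical exposure, reporter mRNA measured by RT-PCR, 6-FAM labelling, HpaI digestion and capillary electrophoresis. Bidirectional fitting relative to DMSO.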

[12] = ATG_Sox_CIS: Attagene CIS-FACTORIAL HepG2 Assay for human SRY-box transcription factor (SOX) (AID 2282960); details: HepG2 Attagene cis-factorial SOX reporter, mRNA; actives raise or lower the signal
How it was run: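 Gain- or loss-of-signal endpoint, fitted bidirectionally with DMSO as negative control. Based on reporter mRNA from transfected HepG2 cells harvested 24 h post-treatment and quantified via RT-PCR and capillary electrophoresis.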

[13] = molecular target: Transcription factor Sp1 (Homo sapiens) (UniProt P08047); experiment: ATG_Sp1_CIS: Attagene CIS-FACTORIAL HepG2 Assay for human Specificity Protein 1 (Sp1) (AID 2282961); details: HepG2 Sp1 cis-reporter transcription, actives raise or lower the signal
Sequence of Transcription factor Sp1 (Homo sapiens) (P08047 whole entry, looked up, the tested form may be a part): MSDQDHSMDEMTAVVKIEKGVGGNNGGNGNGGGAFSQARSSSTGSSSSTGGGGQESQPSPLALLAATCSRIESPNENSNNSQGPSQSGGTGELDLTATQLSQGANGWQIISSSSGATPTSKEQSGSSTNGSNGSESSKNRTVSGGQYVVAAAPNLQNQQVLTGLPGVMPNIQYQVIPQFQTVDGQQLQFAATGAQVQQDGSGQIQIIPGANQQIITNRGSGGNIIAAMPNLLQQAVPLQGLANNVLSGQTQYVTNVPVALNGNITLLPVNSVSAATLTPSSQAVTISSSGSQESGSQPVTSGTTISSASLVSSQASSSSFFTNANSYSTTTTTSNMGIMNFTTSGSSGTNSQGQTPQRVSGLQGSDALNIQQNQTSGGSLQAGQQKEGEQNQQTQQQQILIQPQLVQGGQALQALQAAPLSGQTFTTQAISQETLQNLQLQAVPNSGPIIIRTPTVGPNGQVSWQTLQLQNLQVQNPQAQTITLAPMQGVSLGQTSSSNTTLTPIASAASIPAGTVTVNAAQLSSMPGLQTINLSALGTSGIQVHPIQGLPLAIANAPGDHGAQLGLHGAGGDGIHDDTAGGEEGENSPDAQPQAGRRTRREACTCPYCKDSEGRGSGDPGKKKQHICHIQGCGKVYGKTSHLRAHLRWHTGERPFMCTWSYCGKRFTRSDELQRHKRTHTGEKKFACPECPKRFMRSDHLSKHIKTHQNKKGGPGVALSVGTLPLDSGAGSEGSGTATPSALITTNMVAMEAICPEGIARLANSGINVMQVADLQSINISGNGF
How it was run: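 Endpoint reflects endogenous Sp1 transcriptional activity, not an exogenous fusion protein: HepG2 cells with transfected cis-regulated reporters, 24 h dosing, RT-PCR/capillary electrophoresis mRNA read-out, DMSO-normalised bidirectional fit.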

[14] = ATG_SREBP_CIS: Attagene CIS-FACTORIAL HepG2 Assay for human Sterol Regulatory Element Binding (SREBP) (AID 2282962); details: HepG2 Attagene cis-factorial SREBP reporter, mRNA; actives raise or lower the signal
How it was run: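 Transfected HepG2 (cis-regulated reporter library, endogenous TFs) → compound 24 h → total RNA → oligo(dT) RT → reporter-specific PCR → FAM primer extension, HpaI cut → CE fluorescence. Fit bidirectional vs DMSO.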

[15] = molecular target: Signal transducer and activator of transcription 3 (Homo sapiens) (UniProt P40763); experiment: ATG_STAT3_CIS: Attagene CIS-FACTORIAL HepG2 Assay for human Signal Transducer and Activator of Transcription 3 (STAT3) (AID 2282963); details: HepG2, Attagene cis-factorial STAT3 reporter transcription; actives raise or lower the signal
Sequence of Signal transducer and activator of transcription 3 (Homo sapiens) (P40763 whole entry, looked up): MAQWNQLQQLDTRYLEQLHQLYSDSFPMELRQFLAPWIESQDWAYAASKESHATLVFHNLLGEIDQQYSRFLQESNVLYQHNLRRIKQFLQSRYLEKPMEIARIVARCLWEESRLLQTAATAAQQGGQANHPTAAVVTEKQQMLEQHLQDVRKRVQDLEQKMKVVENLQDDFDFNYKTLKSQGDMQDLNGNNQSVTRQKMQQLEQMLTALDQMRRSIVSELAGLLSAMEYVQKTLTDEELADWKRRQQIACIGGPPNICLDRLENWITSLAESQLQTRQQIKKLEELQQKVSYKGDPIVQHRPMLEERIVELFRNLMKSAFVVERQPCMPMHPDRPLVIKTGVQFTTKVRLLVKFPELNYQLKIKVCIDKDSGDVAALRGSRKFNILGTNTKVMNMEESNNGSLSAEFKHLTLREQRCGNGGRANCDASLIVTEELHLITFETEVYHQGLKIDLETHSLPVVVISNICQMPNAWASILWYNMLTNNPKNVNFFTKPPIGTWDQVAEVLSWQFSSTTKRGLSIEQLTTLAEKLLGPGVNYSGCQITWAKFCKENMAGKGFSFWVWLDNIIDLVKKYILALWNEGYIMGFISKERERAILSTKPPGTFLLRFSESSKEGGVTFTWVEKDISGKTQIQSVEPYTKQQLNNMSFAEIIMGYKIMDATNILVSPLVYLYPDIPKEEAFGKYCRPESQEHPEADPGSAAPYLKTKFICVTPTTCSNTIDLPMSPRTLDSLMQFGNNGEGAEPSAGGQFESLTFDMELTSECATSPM
How it was run: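 Transcript-level reporter assay. HepG2 transient MRTU transfection, 24 h exposure, fluorescence detection after RT-PCR and CE; DMSO baseline.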

[16] = ATG_TA_CIS: Attagene CIS-FACTORIAL HepG2 Assay for human TA Basal Promoter (AID 2282964); details: HepG2 Attagene CIS-factorial TA basal promoter reporter; actives raise or lower the signal
How it was run: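 Read-out: fluorescent reporter-transcript fragments resolved by capillary electrophoresis after RT-PCR and HpaI digestion. Source: HepG2 cells carrying transiently transfected multi-reporter cis constructs, treated 24 h. Endpoint fitted bidirectionally relative to DMSO.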

[17] = ATG_PPRE_CIS: Attagene CIS-FACTORIAL HepG2 Assay for human Peroxisome Proliferator-activated Response Element (PPRE) (AID 2282958); details: HepG2 PPRE cis-element reporter, Attagene transcription factor profiling; actives raise or lower the signal
How it was run: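 Measured endpoint: PPRE-controlled reporter mRNA, detected by RT-PCR and capillary electrophoresis fluorescence, from transiently transfected HepG2 cells 24 h after dosing. Curves fitted in both directions using DMSO baseline.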

[18] = ATG_RORE_CIS: Attagene CIS-FACTORIAL HepG2 Assay for human RAR-related Orphan Receptor Element (RORE) (AID 2282959); details: HepG2 Attagene cis-factorial RORE reporter, mRNA; actives raise or lower the signal
How it was run: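 Transiently transfected HepG2 reporter cells were treated 24 h. Reporter transcripts were detected by RT-PCR and capillary electrophoresis, with bidirectional fitting against DMSO.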

[19] = ATG_GRE_CIS: Attagene CIS-FACTORIAL HepG2 Assay for human Glucocorticoid Response Elements (GRE) (AID 2282947); details: HepG2 GRE cis-reporter, Attagene multiplex mRNA; actives raise or lower the signal
How it was run: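 Following 24 h chemical exposure of transiently transfected HepG2 cells, total RNA was reverse-transcribed and reporter cDNA amplified, fluorescently labelled and sized by capillary electrophoresis. Signal gain or loss was fitted relative to DMSO vehicle.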

[20] = ATG_PBREM_CIS: Attagene CIS-FACTORIAL HepG2 Assay for human Phenobarbital-responsive Enhancer Module (PBREM) (AID 2282955); details: HepG2 PBREM cis-reporter, Attagene multiplexed transcription; actives raise or lower the signal
How it was run: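 Transfected liver-derived HepG2 cells exposed 24 h; PBREM reporter transcript quantified via RT-PCR and capillary electrophoresis, with activity in either direction referenced to DMSO.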

Measured: AC50

CCOc1ccc(NC(N)=O)cc1
inactive: [1] | [2] | [3] | [4] | [5] | [6] | [7] | [8] | [9] | [10] | [11] | [12] | [13] | [14] | [15] | [16]

Nc1ccc(Cl)c(N)c1
inactive: [1] | [2] | [3] | [4] | [5] | [6] | [8] | [9] | [10] | [17] | [18] | [12] | [13] | [14] | [15] | [16]

CCC(C)c1ccccc1 (stereo not drawn)
inactive: [1] | [2] | [3] | [4] | [5] | [6] | [8] | [10] | [11] | [18] | [12] | [13] | [14] | [15] | [16]

Cc1noc(NS(=O)(=O)c2ccc(N)cc2)c1C
inactive: [1] | [2] | [3] | [4] | [5] | [6] | [7] | [8] | [9] | [10] | [11] | [12] | [13] | [14] | [15] | [16]

C=CC(=O)NCOCCCC
inactive: [1] | [19] | [3] | [4] | [5] | [6] | [7] | [8] | [9] | [20] | [10] | [17] | [18] | [13] | [14] | [15] | [16]
active: [11] 36.7 µM

O=S(=O)(O)c1ccc(N=Nc2c(O)ccc3ccccc23)cc1
inactive: [1] | [19] | [3] | [4] | [5] | [7] | [8] | [9] | [20] | [10] | [17] | [18] | [12] | [13] | [14] | [15] | [16]
active: [6] 3 µM | [11] 31.6 µM

c1ccc2c(c1)[nH]c1ccccc12
active: [11] 9.54 µM
inactive: [1] | [19] | [3] | [4] | [5] | [6] | [7] | [8] | [9] | [20] | [10] | [17] | [12] | [13] | [14] | [15] | [16]
